# Shown is part of a subset that was picked to be rich in hits.
# TbPYK inhibitor: T. brucei pyruvate kinase inhibition. Q57TT1. Potency, µM (highest dose often 76.8 µM), inactives show at the top dose activity, negative = inhibition, hits mostly inhibitors. AID 624173. TbPYK enzyme, Kinase-Glo Plus ATP luminescence, 45 min. 0.12% of 410,000 active; also: potency is read from the fitted curve at half-maximal effect; % is scaled to controls: 0 for no effect and ±100 for the full control effect; nearly all actives have a fitted effect of over 50% in size
#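 Luminescence from Kinase-Glo Plus, added after a 45-minute room-temperature reaction, served as the end-point read-out. The enzyme and substrate were preincubated with compound before ADP (130 uM final) initiated turnover. Concentration-effect curves came from normalized qHTS data.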
# Giardia FBPA inh: blocks Giardia fructose-bisphosphate aldolase activity; Potency, µM (doses to about 59.6 µM), for the others: at the highest dose activity, negative = inhibition, hits mostly inhibitors; purified Giardia FBPA; 0.71% of 290,000 active; also: potency is read from the fitted curve at half-maximal effect; % is scaled to controls: 0 for no effect and ±100 for the full control effect; nearly all actives have a fitted effect of over 55% in size
#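 Giardia FBPA (40 nM reagent) was preincubated 10 min at RT with compound (up to 57.5 uM final), then substrate plus GAPDH/TPI/NAD/arsenate coupling system with diaphorase/resazurin was added; resorufin fluorescence (525/598 nm) was read after 20 min.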
# CHX counter: counter-screen hit for Shiga toxin inhibitors, cycloheximide; cell reporter, cycloheximide protein synthesis inhibition counterscreen; 12% of 300,000 active; max response, %; in the data active = max response mostly above about 13%, no sharp cut-off; inactive = mostly below about 14%; also: read at 38.3 µM for the half of the compounds with a filed dose; 0% is about no effect
# LmPK inh: inhibitors of Leishmania mexicana pyruvate kinase | purified LmPK, Kinase-Glo ATP luminescence, 1 h | Potency, µM (top dose mostly 57.5 µM), without a hit: at the top dose activity change, negative = inhibition, usual class: inhibitors | 0.37% of 290,000 active | AID 1721; also: potency is read from the fitted curve at half-maximal effect; % is scaled to controls: 0 for no effect and ±100 for the full control effect
# Target sequence (Q27686 whole entry, looked up): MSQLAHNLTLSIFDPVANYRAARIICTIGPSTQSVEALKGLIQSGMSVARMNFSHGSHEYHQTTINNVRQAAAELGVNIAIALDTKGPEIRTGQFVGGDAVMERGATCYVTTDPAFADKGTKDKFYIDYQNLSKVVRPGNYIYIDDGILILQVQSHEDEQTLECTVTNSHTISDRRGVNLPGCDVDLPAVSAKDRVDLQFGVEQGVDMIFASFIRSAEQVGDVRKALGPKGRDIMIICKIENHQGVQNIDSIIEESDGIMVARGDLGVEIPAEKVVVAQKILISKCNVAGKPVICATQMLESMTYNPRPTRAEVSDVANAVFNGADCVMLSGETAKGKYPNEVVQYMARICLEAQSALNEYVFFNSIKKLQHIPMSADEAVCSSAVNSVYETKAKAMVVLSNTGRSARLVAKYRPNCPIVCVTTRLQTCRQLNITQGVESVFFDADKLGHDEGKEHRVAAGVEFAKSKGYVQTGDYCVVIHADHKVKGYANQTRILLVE
#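 Screened at intermediate enzyme activity to detect both inhibitors and activators: LmPK at 0.1 nM, with a 0.5 nM enzyme column as activation reference. PEP 0.5 mM, ADP 0.1 mM; ATP detected by luminescence after 1 h.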
# Shiga toxin inh: blocks Shiga toxin action in Vero cells; 9.2% of 290,000 active; AID 2315; inhibition, % at 38.7 µM; Vero cells, Shiga toxin protein synthesis inhibition reporter; in the data active = inhibition mostly above about 28%, no sharp cut-off; inactive = mostly below about 43%; also: 0% is about no effect
# Sm TGR block: blocks Schistosoma mansoni thioredoxin glutathione reductase. Q962Y6. purified TGR, DTNB reduction, TNB absorbance 405 nm. Potency, µM (highest dose often 114 µM), for the others: at the highest dose activity change, negative = inhibition, most hits filed as inhibitors. 3% of 360,000 active; also: potency is read from the fitted curve at half-maximal effect; % is scaled to controls: 0 for no effect and ±100 for the full control effect; nearly all actives have a fitted effect of over 60% in size
#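 Kinetic colorimetric format: TGR-catalysed, NADPH-driven DTNB reduction monitored via TNB absorbance. Enzyme dispensed at 20 nM; compound exposure 15 min at room temperature before reaction start.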
# * = called active by the depositor; ? = inconclusive; . = no result given; [ ] = another dose, or the depositor's remark. Unless noted, calls follow the shape of the dose curve; as a rule, active = well fitted curve in the direction sought with a large enough effect; inconclusive = small, poorly fitted or top-dose-only effect, or another doubt; inactive = no such curve, though single readings can be large; an effect the other way counts as inactive or inconclusive.
SMILES,TbPYK inhibitor,Giardia FBPA inh,CHX counter,LmPK inh,Shiga toxin inh,Sm TGR block
O=C(COc1ccccc1)N1CCN(C(=O)c2ccco2)CC1,16%,13%,-1,7%,-6,?
COc1ccc(CNC(=S)Nc2cccc(C)c2)cc1,-2%,-3%,4,7%,-12,-30%
CN=c1scc(C)n1/N=C/c1ccc2c(c1)OCO2,2%,-1%,28*,16µM*,69*,-21%
Clc1cccc(CSc2ncn(-c3ccccc3)n2)c1,1%,-10%,23*,6%,35*,8%
COc1ccc(O)c(C(=O)c2cc(C(=O)NCCc3ccccc3)c(=O)n(CCc3ccccc3)c2)c1,-9%,0%,32*,0%,19,3%
COc1ccc2cc(OCC(=O)NNC(=O)Nc3ccc(F)cc3)ccc2c1,-3%,.,13,-4%,19,0%
CC1CCc2sc(C(=O)N3CCC(C(N)=O)CC3)cc2C1 (stereo not drawn),-5%,.,.,.,.,-10%
CC(=O)c1ccc(NC(=S)NCCc2ccccn2)cc1,-5%,1%,43*,-11%,21*,5%
Cc1cc(F)ccc1NC(=O)c1c(C)oc2c1C1=NCCN1C=N2,2%,.,.,.,.,-3%
O=C(O)c1ccc(N2C(=O)c3cccc(Oc4ccc(Cl)cc4)c3C2=O)cc1,3%,18%,-1,2%,1,-2%
COc1cccc(NC(=O)Nc2ccccc2SC)c1,-14%,-9%,37*,?,84*,.
O=C(N/N=C/c1ccc(N2CCCCC2)o1)c1ccccc1[N+](=O)[O-],?,-23%,-2,-9%,6,4µM*
c1ccc(COc2cccc(CNCc3ccccn3)c2)cc1,-1%,-4%,34*,-2%,65*,6%
COc1ccc(NC(=O)N2CCCC(c3nc(-c4ccc(C(C)C)cc4)no3)C2)cc1 (stereo not drawn),-9%,-1%,32*,0%,21,-3%
Cc1ccc(/C=N/Nc2ccc(Cl)c(C(=O)O)c2)s1,-11%,8%,104*,2%,150*,-5%
CCOc1cc(C(=O)N[C@@H](C)C(=O)N2CCC3(CC2)NCCc2[nH]cnc23)cc(OCC)c1OCC,-2%,-21%,-1,2%,-7,-17%
N#Cc1c(SCC(=O)N2CCCCC2)nsc1SCC(=O)N1CCCCC1,3%,3%,-2,-16%,-4,-3%
CCOc1ccc(C2c3c(oc4ccccc4c3=O)C(=O)N2CCCN2CCOCC2)cc1OCC (stereo not drawn),-9%,-17%,-6,0%,-10,22µM*
Cc1cc2nnc(SCC(=O)Nc3ccc(F)c(Cl)c3)n2c2ccccc12,1%,.,.,.,.,0%
O=CNc1cc(-c2ccc(C(=O)NC3CC3)cc2)cn2c(-c3ccc(F)cc3)cnc12,-5%,.,.,.,.,.
C=CCSc1nnc(NC(=O)c2nc(SCC)ncc2Cl)s1,-6%,14%,-2,3%,-6,1%
O=C(N/N=C/c1ccc([N+](=O)[O-])cc1)c1cnccn1,-5%,0%,7,4%,-5,-4%
CC(NC(=O)C1CCN(S(=O)(=O)N2CCCCCC2)CC1)c1ccccc1 (stereo not drawn),1%,7%,17*,1%,-7,7%
Cc1ccc2occ(C(=O)c3ccco3)c(=O)c2c1,3%,0%,18,-12%,48*,-14%
Cc1ccc(C(=O)COC(=O)C(Cc2c[nH]c3ccccc23)NC(=O)c2ccc(C(C)(C)C)cc2)cc1 (stereo not drawn),-14%[15.4 µM],.,.,.,.,11µM*
SMILES,TbPYK inhibitor,Giardia FBPA inh,CHX counter,LmPK inh,Shiga toxin inh,Sm TGR block
Cc1cc(C(=O)O/N=C(\N)c2ccncc2)ccc1[N+](=O)[O-],4%,-2%,41*,-11%,80*,0%
Cc1cc(C)n2c(NC3CCCC3)c(-c3ccc(F)cc3)nc2n1,2%,.,.,.,.,.
c1ccc(CNc2ccc3ccccc3n2)nc1,-7%,7%,30*,18µM*,58,2%
CN1CCN(S(=O)(=O)c2cnc(Cl)c(Br)c2)CC1,-12%,5%,-2,-1%,-14,1%
CN(CCc1ccccn1)C1CC(=O)N(c2ccc(Cl)cc2)C1=O (stereo not drawn),1%,-2%,-4,-2%,20,10µM*
[O-][n+]1onc2c1CCC(=N/O)/C2=N\Nc1ccccc1,.,?,19*,?,55,18µM*
COc1ccc(/C=N/NC(=O)c2ccco2)cc1Cn1nc(C)cc1C,3%,4%,34*,-4%,67*,50µM*
COc1ccc(C(=O)NCC(=O)Nc2cccc(S(=O)(=O)NCc3ccco3)c2)cc1OC,0%,-18%,5,1%,48,45µM*
Cc1nnc(NC(=O)c2ccc(-c3ccc(Cl)cc3)o2)s1,4%,.,.,.,.,-5%
O=C(/C=C/c1ccc(Cl)cc1)Nc1ccccc1N1CCOCC1,-9%,3%,1,2%,11,-14%
O=C(Nc1cccc(-c2nnc(-c3ccco3)o2)c1)c1ccccc1,4%,5%,3,2%,32,6%
CNc1ncnc2c1ncn2[C@H]1CN(CCc2ccccc2)C[C@@H](CO)O1,1%,.,.,.,.,.
O=C(N/N=C/c1ccc([N+](=O)[O-])cc1)c1cccs1,0%,2%,34*,2%,31,-13%
CCOC(=O)c1cnc2ccc(OCC)cc2c1N1CCN(c2cccc(Cl)c2)CC1,10%,.,.,.,.,6%
COC(=O)c1ccc(NC(=O)CSc2ccccn2)cc1,-7%,1%,58*,4%,36*,3%
Cc1c(Cl)cccc1NC(=O)Nc1nnc(N2CCCCCC2)s1,-2%,.,.,.,.,9%
COc1cccc(-c2nc(NCc3cccnc3)c3ccccc3n2)c1O,-5%,21%,19*,-3%,37,-16%
COc1ccc(S(=O)(=O)N2CCCC2=O)cc1N(C)S(C)(=O)=O,-1%,-7%,0,-5%,-3,1%
O=C(CSc1nc(=O)n(Cc2ccncc2)c2c1CCC2)Nc1ccc(F)cc1F,-5%,.,.,.,.,3%
Cc1ccc2cc(C#N)c(SCC(=O)NCc3ccco3)nc2c1,-7%,-1%,-2,3%,41,35µM*
CNC(=O)c1cc2ncc(C(F)(F)F)cc2s1,-4%,0%,18*,11%,38,11%
COc1ccc(CC(=O)N2CCc3cc(OC)c(OC)cc3C2COc2ccc(F)cc2)cc1 (stereo not drawn),3%,.,.,.,.,5%
CCOc1cc(S(=O)(=O)NCc2ccco2)c(OCC)cc1-n1cnnn1,-4%,9%,34*,1%,76*,-21%
C/C(=N\NC(=O)c1sccc1C)c1cccnc1,6%,-11%,41*,-8%,89*,?

# High-throughput results: PubChem BioAssay, National Center for Advancing Translational Sciences (NCATS)
